Experimental findings from PubChem BioAssay (NCI) are described below.

Each structure is given as a SMILES string. “And” between values parts separate entries of the source, which are not always exact repeats. Equal values may be shown once. The panel holds about 83,000 compounds, 20% with a hit somewhere; the sample as a whole holds those more often.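 How to read the values: 0–100, growth inhibition (40 = 60% inhibited); 0, no net growth; -100 to 0, cell death (-40 = 40% of starting cells died; -100 = all dead).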 The source made the active and inactive calls. How the source made its calls: active means growth percent below 10; inactive means the rest.

In the assay the test system is HL-60(TB) leukemia. Kind of assay: NCI-60 one-dose screen, 48 h (100 = growth as untreated, 0 = no growth, -100 = all killed). As to conditions: 10 µM unless noted.
Turning to `Cc1cccc(Cc2cnc(NC(=O)/C=C/c3ccco3)s2)c1`, the growth was -44.8% (active).

`Cc1cc(-c2ccc(NS(=O)(=O)c3ccccc3)c(C)c2)ccc1NS(=O)(=O)c1ccccc1`: the growth is 74.5% (inactive) and 97.3% (inactive).

On to `Cc1c(C(N)=O)sc2ncn(CC(=O)NN=C3CCCCC3)c(=O)c12`, for which the growth is 123% (inactive).

Turning to `O=C(CSc1nc2ccc([N+](=O)[O-])cc2[nH]1)Nc1cccc(C(F)(F)F)c1`, the growth is 0.11% (active).

Take `O=C(Nc1cccc(-n2cc(-c3ccncc3)c(-c3ccc(Cl)c(O)c3)n2)c1)Nc1cccc(C(F)(F)F)c1`: the growth is 12.5% (inactive).

Turning to `COc1cc(/C=N/NC(=O)c2ccccc2Nc2cccc(C(F)(F)F)c2)ccc1O`, the growth is 26.9% (inactive).

As for `Cc1nc2sc(C(=O)Nc3cccc(Cl)c3C)c(N)c2cc1C(=O)c1ccccc1`, the growth was 5.28% (active).

In the case of `COc1c(NC=O)c2c(c([N+](=O)[O-])c1OC)C(=O)OC2`, the growth was 98% (inactive) and 90.7% (inactive).

As to `NC(=S)N/N=C1\CCCC(C(F)(F)F)C1` (centres undefined), the growth was 89% (inactive).

As to `O=C1OC2(c3ccccc31)c1ccc(O)c(O)c1Oc1c2ccc(O)c1O`, the growth is 98.6% (inactive) and 117% (inactive).

`COc1ccc(/C=N/C2=C(C#N)C(c3ccccc3[N+](=O)[O-])c3ccc4ccccc4c3O2)cc1` (centres undefined): the growth was 100% (inactive).

Consider `CC(C)CCN(CCCNc1c2c(nc3ccccc13)CCCC2)CCC(C)C`, for which the growth was 102% (inactive).

On to `CN(C)CCCC1(c2ccc(F)cc2)OCc2cc(-c3cncc4ccccc34)ccc21` (centres undefined), for which the growth was 10.7% (inactive).

Take `C#CC[C@@H]1C[C@]2(C)[C@H]3CC=C4[C@H]5[C@@H](C)[C@H](C)CC[C@]5(C(=O)NCCCCN)CC[C@@]4(C)[C@]3(C)CC[C@H]2C(C)(C)[C@H]1OC(C)=O`: the growth is 21.3% (inactive).

For the compound `NNC(=O)c1nc(N)n(-c2ccc(S(N)(=O)=O)cc2)n1`, the growth is 99.5% (inactive).

On to `Cc1ccc(S(=O)(=O)Nc2ccc(Cl)cc2)cc1`, for which the growth was 119% (inactive).

For `CC(C)N1CN2C(=S)NC3C2N(C1)C(=S)N3C` (centres undefined), the growth was 100% (inactive).

As to `COc1cc(C)cc2oc3oc(=O)c(-c4nc5ccccc5s4)cc3c(=O)c12`, the growth was 109% (inactive).

Take `Cc1ccn2cc(Cc3cc(=O)oc4c3ccc3ccccc34)c(=O)nc2c1`: the growth is 86.1% (inactive).

Consider `OCCN1CCN(CCCN2c3ccccc3Sc3ccc(Cl)cc32)CC1`, for which the growth is 85.8% (inactive) and 73.9% (inactive).

For the compound `O=C(N/N=C/c1cc(Cl)ccc1O)C(=O)N/N=C/c1cc(Cl)ccc1O`, the growth is 46.1% (inactive).

On to `COc1ccc(/C=C/C(=O)C(=O)/C=C/c2ccc(OC)c(OC)c2)cc1OC`, for which the growth was 35.4% (inactive).

As to `NNC(=O)c1ccc(C(=O)NN)cc1`, the growth was 124% (inactive).

As to `CC1=CC(C)(C)NC(=S)N1c1ccc(Cl)cc1`, the growth was 94.7% (inactive) and 97.6% (inactive).

With `Cc1cc(Nc2ccc(C)c(Cl)c2)n2nc(C(F)(F)F)nc2n1`, the growth was 100% (inactive).

Take `COC(=O)/C=C/C(=O)NC(N)=O`: the growth is 97.4% (inactive).

For the compound `CN(C)C/C=C/C(=O)Nc1cc2c(Nc3ccc(F)c(Cl)c3)ncnc2cc1O[C@H]1CCOC1`, the growth is -44.7% (active).

In the case of `O=C1N(Cc2ccccc2Cl)c2ccccc2C12NN=C(c1cccc(Cl)c1)S2` (centres undefined), the growth is 28.7% (inactive).

Consider `O=C(CC(O)c1ccccc1)Nc1ccccn1` (centres undefined), for which the growth was 97.3% (inactive).

Turning to `Cc1c(-n2nnc(-c3nc4ccccc4s3)c2N)c(=O)n(-c2ccccc2)n1C`, the growth was 99.2% (inactive).

With `Fc1cccc(CNc2c3ccccc3nc3ccccc23)c1F`, the growth is 76% (inactive).

As to `O=C1C=C(C(O)c2ccc(O)cc2)C(=O)c2ccccc21` (centres undefined), the growth is 98.4% (inactive).

Regarding `COc1ccc2c(c1)[nH]c(=O)c1c3cc(OC)c(OC)cc3cn21`, the growth is -18.9% (active).

`COc1ccc(C(=O)c2ccc(OC)c(OC)c2OC)cc1`: the growth was 22.3% (inactive) and -8.89% (active).

For the compound `COc1cc2nc(N3CCC[C@@H](NC(=O)C4COc5ccccc5O4)C3)nc(N)c2cc1OC` (some centres undefined), the growth was 105% (inactive) and 102% (inactive).

As to `CC(C)NCCCCCNc1cc(O)cc2cccnc12`, the growth was -43.6% (active).

`Nn1c(Nc2ccc(S(=O)(=O)Nc3ncccn3)cc2)nnc(/C=C/c2c(O)ccc3ccccc23)c1=O`: the growth was 86.1% (inactive).

`c1ccc(-c2nc(N3CCOCC3)c3c4c(sc3n2)CCCCCC4)nc1`: the growth was 68.4% (inactive).

As for `C/C(O)=C(/C=N\C(=S)Nc1ccc(S(=O)(=O)Nc2nccs2)cc1)C(=O)Nc1ccccc1C`, the growth is 105% (inactive).
